Screening data deposited in PubChem BioAssay by National Center for Advancing Translational Sciences (NCATS).
This is a sample that favours compounds with a hit; in the whole collection about 5.6% have one here.
VP16 counter – inhibits Gal4-VP16 luciferase reporter, ROR gamma counter-screen; 310,000 tested, 3.5% active; Potency, µM (titrated, usually from 53.6 µM), for the others: top-dose activity, negative = inhibition, most hits filed as inhibitors; Drosophila S2 Gal4-VP16 UAS-luciferase, luminescence, 20 h;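 also: Gal4-VP16 expression switched on by copper sulfate through the metallothionein promoter; potency is read from the fitted curve at half-maximal effect; nearly all actives have a fitted effect of over 50% in size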
CtBP-E1A blk – CtBP/E1A binding inhibition; AlphaScreen GST-E1A/His-CtBP binding, 1536-well; hits give low values; activity change, % (concentration not given with the values); 340,000 tested, 0.49% active; AID 651724; in the data active = activity change below about -65%; inconclusive = mostly about -30% to -63%
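Homogeneous bead-based format: GST-tagged E1A captured on glutathione donor beads, His-tagged CtBP on nickel acceptor beads; compounds precede bead addition by 2 h at 37 °C.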
Six1-Eya2 blk – blocks human Six1 binding to Eya2; activity change, % (no concentration beside the values); 360,000 tested, 0.56% active; AlphaScreen GST-Six1/His-Eya2 binding, biochemical; hits give low values; AID 651725; Q15475+O00167; in the data active = activity change below about -65%; inconclusive = mostly about -30% to -63%
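Homogeneous AlphaScreen proximity assay pairing GST-Six1 with His-tagged Eya2 (added as 5X mix: 250 nM and 500 nM) in 50 mM Tris pH 8.0, 300 mM NaCl, 1 mM TCEP. Glutathione donor and nickel acceptor beads; 1 h, 37 °C, dark.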
RORgamma inh – blocks mouse ROR gamma transcriptional activity. Potency, µM (highest dose often 53.6 µM), inactives show at the highest dose activity change, negative = inhibition, hits mostly inhibitors. AID 2551. Drosophila S2 Gal4-RORgamma UAS-luciferase reporter, 20 h. P51450. 310,000 tested, 5.4% active; also: potency is read from the fitted curve at half-maximal effect; nearly all actives have a fitted effect of over 60% in size
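In this cell-based reporter format, copper sulfate (700 uM final) drives Gal4–ROR gamma fusion expression from a metallothionein promoter in Drosophila Schneider cells; compounds preincubated 1 hr, reporter read after 20 hr at ambient temperature.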
PKM2 activator – increases activity of human pyruvate kinase M2; purified PKM2, Kinase-Glo ATP luminescence, activation; response scale: 0% is enzyme alone, no compound; Potency, µM (series often up to 57.5 µM), without a hit: at the highest dose activation, hits mostly activators; P14618; 260,000 tested, 0.34% active; also: potency is read from the fitted curve at half-maximal effect; nearly all actives have a fitted effect of over 55% in size
Target sequence (P14618 whole entry, looked up): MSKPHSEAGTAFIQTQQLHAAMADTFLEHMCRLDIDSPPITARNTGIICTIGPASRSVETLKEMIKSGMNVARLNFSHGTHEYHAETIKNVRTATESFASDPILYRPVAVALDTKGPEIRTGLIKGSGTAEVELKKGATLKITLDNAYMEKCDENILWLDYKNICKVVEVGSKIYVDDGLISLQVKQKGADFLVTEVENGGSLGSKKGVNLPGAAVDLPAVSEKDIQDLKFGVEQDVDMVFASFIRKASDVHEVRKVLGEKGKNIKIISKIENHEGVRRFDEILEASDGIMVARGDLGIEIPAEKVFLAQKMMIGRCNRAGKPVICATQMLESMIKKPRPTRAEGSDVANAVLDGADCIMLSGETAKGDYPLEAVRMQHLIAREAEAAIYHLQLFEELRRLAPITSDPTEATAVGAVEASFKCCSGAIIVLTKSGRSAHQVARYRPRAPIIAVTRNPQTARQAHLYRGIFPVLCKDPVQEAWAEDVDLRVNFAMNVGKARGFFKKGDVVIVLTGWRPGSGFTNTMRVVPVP
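Kinase-Glo luminescence reports ATP generated from ADP (0.1 mM) and PEP (0.5 mM) by purified hPK-M2 after 1 h at room temperature, pH 7.2 imidazole buffer; intermediate enzyme activity allows detecting inhibitors and activators.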
* hit, by the source's call; [ ] = dose if it differs, or a comment. Unless noted, calls follow the shape of the dose curve; as a rule, active = well fitted curve in the direction sought with a large enough effect; inconclusive = small, poorly fitted or top-dose-only effect, or another doubt; inactive = no such curve, though single readings can be large; an effect the other way counts as inactive or inconclusive. % is scaled to controls: 0 for no effect and ±100 for the full control effect.

Results for O=C1NC(=O)/C(=C/c2cc3c(cc2Br)OCO3)S1 ?
VP16 counter: 9%; CtBP-E1A blk: inconclusive; Six1-Eya2 blk: -5; RORgamma inh: 6%

How did O=C(Cc1ccc(NC(=O)C2CCCN(C(=O)C3CC3)C2)cc1)Nc1cccc(C(=O)N2CCCCC2)c1 (stereo not drawn) do in these assays?
CtBP-E1A blk: -1; Six1-Eya2 blk: 7

Results for NC(=S)Cc1nc(-c2ccc(Cl)cc2)cs1 ?
VP16 counter: inconclusive; CtBP-E1A blk: 0; Six1-Eya2 blk: -1; RORgamma inh: 5µM*; PKM2 activator: -10%

Results for Cc1ccccc1N1Cc2ccccc2C1=O ?
CtBP-E1A blk: 3; Six1-Eya2 blk: 5

Results for Cc1cc(OCC(=O)Nc2ccncc2)ccc1Cl ?
VP16 counter: 11µM*; CtBP-E1A blk: -2; Six1-Eya2 blk: -3; RORgamma inh: inconclusive; PKM2 activator: 1%[11.5 µM]

How did CCCCN1CN(Cc2ccccc2)CNC1=S do in these assays?
VP16 counter: 5µM*; CtBP-E1A blk: -2; Six1-Eya2 blk: -15; RORgamma inh: 4.5µM*; PKM2 activator: -23%

Results for Cc1nnc(N/N=C/c2ccc(Br)cc2)n1N ?
VP16 counter: inconclusive; CtBP-E1A blk: inconclusive; Six1-Eya2 blk: 1; RORgamma inh: inconclusive; PKM2 activator: 0%

What do the screens show for `CCCCNC(=S)N/N=C1\C(=O)c2cccc3cccc1c23`?
VP16 counter: inconclusive; CtBP-E1A blk: 0; Six1-Eya2 blk: -5; RORgamma inh: inconclusive; PKM2 activator: -7%

Results for COc1cc(Cl)ccc1OCc1cc(C(=O)N2CCN(C3CCCCC3)CC2)no1 ?
CtBP-E1A blk: -4; Six1-Eya2 blk: -8

How did c1ccc(CSc2ccc(-c3ccccn3)nn2)cc1 do in these assays?
VP16 counter: 1%; CtBP-E1A blk: inconclusive; Six1-Eya2 blk: -91*; RORgamma inh: 7.9µM*; PKM2 activator: 2%

What do the screens show for `Cc1c(C(=O)NC(=S)Nc2ccc(NC(=O)c3cccs3)cc2)oc2ccccc12`?
VP16 counter: inconclusive; CtBP-E1A blk: 8; Six1-Eya2 blk: 0; RORgamma inh: inconclusive; PKM2 activator: inconclusive

How did O=[N+]([O-])c1ccc(-[n+]2ccc3ccccc3c2)c([N+](=O)[O-])c1 do in these assays?
CtBP-E1A blk: -12; Six1-Eya2 blk: -20

Results for Cc1cc(N(C)C(=O)c2ccc3c(c2)S(=O)(=O)c2cc(Cl)ccc2C3=O)c(C(F)(F)F)o1 ?
CtBP-E1A blk: -1; Six1-Eya2 blk: -5

Results for COc1ccc2nc(Cl)c(/C=N/Nc3ccccn3)cc2c1 ?
VP16 counter: inconclusive; CtBP-E1A blk: 4; Six1-Eya2 blk: 0; RORgamma inh: 11µM*; PKM2 activator: -13%

How did O=C(/C=C/c1ccccc1)NC(=S)Nc1ccc(N2CCOCC2)c(Cl)c1 do in these assays?
VP16 counter: inconclusive; CtBP-E1A blk: -2; Six1-Eya2 blk: 8; RORgamma inh: 2.5µM*; PKM2 activator: -16%

How did CC(C)(C)C1=Nn2c(nnc2-c2ccco2)SC1 do in these assays?
VP16 counter: 2%; CtBP-E1A blk: -7; Six1-Eya2 blk: -3; RORgamma inh: -18%; PKM2 activator: 5%

How did Oc1ccc(/C=N/NC(=S)Nc2cccnc2)cc1O do in these assays?
VP16 counter: inconclusive; CtBP-E1A blk: -6; Six1-Eya2 blk: -23; RORgamma inh: 8.9µM*; PKM2 activator: -6%

What do the screens show for `Cc1ccc(C)c(SCC(=O)OCC(=O)Nc2ncc(C(F)(F)F)cc2Cl)c1`?
VP16 counter: 0%; CtBP-E1A blk: 4; Six1-Eya2 blk: 3; RORgamma inh: -2%; PKM2 activator: -7%

How did COc1ccc(NC(=O)CCN2C(=O)c3ccccc3C2=O)cc1 do in these assays?
VP16 counter: -5%; Six1-Eya2 blk: 0; RORgamma inh: -10%; PKM2 activator: 0%

How did CC(C)c1ccc(C(=O)NC(=S)NCc2cccnc2)cc1 do in these assays?
VP16 counter: inconclusive; CtBP-E1A blk: 3; Six1-Eya2 blk: -2; RORgamma inh: 2.8µM*; PKM2 activator: -13%

How did CCN(CC)C(=S)Nc1ccc(OC)cc1 do in these assays?
VP16 counter: 3%; CtBP-E1A blk: 0; Six1-Eya2 blk: 0; RORgamma inh: -34%; PKM2 activator: -5%

Results for Cc1cc(C)c2c(=O)n(CC(=O)Nc3cccc(Cl)c3C)sc2n1 ?
VP16 counter: 3.2µM*; CtBP-E1A blk: -6; Six1-Eya2 blk: -20; RORgamma inh: inconclusive; PKM2 activator: 3.2µM*

How did Cc1cccc(NC(=O)CSc2ccc(-c3ccccn3)nn2)c1C do in these assays?
VP16 counter: -12%; CtBP-E1A blk: -75*; Six1-Eya2 blk: -87*; RORgamma inh: -28%; PKM2 activator: 1%

Results for COCCNC(=S)N/N=C/c1ccccc1C(=O)O ?
VP16 counter: 0%; CtBP-E1A blk: 1; Six1-Eya2 blk: 4; RORgamma inh: 12%; PKM2 activator: -8%

How did O=C(Cc1ccc(Cl)cc1)Nc1ccncc1 do in these assays?
VP16 counter: 2.8µM*; CtBP-E1A blk: 7; Six1-Eya2 blk: 4; RORgamma inh: inconclusive; PKM2 activator: 0%

What do the screens show for `CCOC(=O)c1c(C)oc2c(CN3CCN(C)CC3)c(Br)c(OC)c(O)c12`?
VP16 counter: 18µM*; CtBP-E1A blk: -6; Six1-Eya2 blk: -2; RORgamma inh: inconclusive; PKM2 activator: 25%

Results for Cc1ccccc1C(=O)Nc1ccnc(-c2ccncc2)n1 ?
VP16 counter: -2%; CtBP-E1A blk: 15; Six1-Eya2 blk: 0; RORgamma inh: -16%; PKM2 activator: -6%

Results for COc1ccccc1Cn1c(=S)[nH]c2ccc(Br)cc2c1=O ?
VP16 counter: 5.6µM*; CtBP-E1A blk: 7; Six1-Eya2 blk: 11; RORgamma inh: 2µM*

Results for CCc1nc(C)cn1S(=O)(=O)c1ccc([N+](=O)[O-])cc1 ?
VP16 counter: -9%; CtBP-E1A blk: -25; Six1-Eya2 blk: 11; RORgamma inh: 1%; PKM2 activator: 0%

What do the screens show for `CCc1ccc(C(=O)COC(=O)CNC(=O)C2CCCCC2)cc1`?
CtBP-E1A blk: -15; Six1-Eya2 blk: 8

What do the screens show for `C(=N\Nc1nc2ccccc2[nH]1)/c1cccs1`?
VP16 counter: 4.5µM*; CtBP-E1A blk: 6; Six1-Eya2 blk: 2; RORgamma inh: 3.2µM*; PKM2 activator: -52%

Results for O=C(NC(=S)Nc1ccccc1[N+](=O)[O-])c1ccccc1Cl ?
VP16 counter: inconclusive; CtBP-E1A blk: -14; Six1-Eya2 blk: -13; RORgamma inh: 4µM*; PKM2 activator: -4%

Results for Cc1noc(C)c1C(=O)Nc1nc2ccc(S(C)(=O)=O)cc2s1 ?
VP16 counter: 11µM*; CtBP-E1A blk: -2; Six1-Eya2 blk: -1; RORgamma inh: -32%; PKM2 activator: -28%
